Compound activity: PubChem, National Center for Advancing Translational Sciences (NCATS)
A selection: hits, their analogues and other compounds. The true share with any hit is near 9.2%.
SMN2 splice up = SMN2 splice variant enhancement; AID 1458; Potency, µM (series often up to 46.1 µM), hits mostly activators; HEK293 SMN2-luciferase splicing reporter, luminescence, 30-36 h; hit rate 2.8% among 210,000; further: nearly all actives have a fitted effect of over 55% in size
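HEK293 cells carry an SMN2 […]–luciferase reporter in which exon 7 inclusion puts luciferase in frame. Cells were plated 10-12 h before compound addition, then incubated 30-36 h at 37C. ONE-Glo luminescence was read; sodium butyrate at 4.5 mM final served as control.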
ELG1 genotoxic = inducers of genotoxicity in HEK293T ELG1-luciferase cells; HEK293T ELG1-luciferase reporter, luminescence, 16 h; hit rate 1.3% among 330,000; Potency, µM (titrated, usually from 46 µM), actives largely listed as activators; further: nearly all actives have a fitted effect of over 60% in size
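16 hr compound incubation (37 °C, 5% CO2) of HEK293T cells carrying luciferase-tagged ELG1; luciferase then measured by ONE-Glo luminescence after 30 min at RT.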
ELG1 repair inh = inhibitors of ELG1-dependent DNA repair in HEK293T cells | HEK293T ELG1-luciferase reporter, luminescence, 16 h; DNA damage induced by 5-fluorouridine | hit rate 2.3% among 330,000 | Potency, µM (top dose mostly 46.1 µM), hits mostly inhibitors; further: nearly all actives have a fitted effect of over 55% in size
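In this reporter screen, reduction of luminescence relative to DMSO vehicle indicated activity. Compounds and 5-fluorouridine were added together to 2,000 cells per well, incubated for 16 hr at 37 °C, then developed with ONE-Glo.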
Rab9 promoter act = activates the Rab9 promoter; Huh7 Rab9 promoter-luciferase reporter, luminescence, 24 h; Potency, µM (top dose mostly 9.22 µM), actives largely listed as activators; hit rate 2.8% among 320,000; AID 485297; further: nearly all actives have a fitted effect of over 60% in size
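Luminescence from Amplite-detected luciferase (10 minutes, ambient) reports Rab9 promoter activation. Before that, stable Rab9-luciferase Huh7 cells (1500/well, reduced-serum OP-MEM I plus 10% FBS) were exposed to compound for 24 hours at 37C.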
NPC1 prom act = NPC1 promoter activation; Potency, µM (titrated, usually from 9.22 µM), actives largely listed as activators; AID 485313; Huh7 NPC1 promoter luciferase reporter, 24 h; hit rate 2.4% among 320,000; further: nearly all actives have a fitted effect of over 60% in size
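Cells: Huh7 expressing luciferase under the NPC1 promoter, 1500/well. Seeded 2 h, compound added, incubated 24 h at 37 °C. Luciferase reagent, 10 min ambient, then luminescence.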
FLuc modulator = firefly luciferase modulation, counter-screen for miR-21 project | AID 588342 | purified FLuc, Km substrates, luminescence inhibition | hit rate 6.9% among 360,000 | P08659 | Potency, µM (titrated, usually from 57.5 µM), actives largely listed as inhibitors; further: nearly all actives have a fitted effect of over 55% in size
Target sequence (P08659 whole entry, looked up): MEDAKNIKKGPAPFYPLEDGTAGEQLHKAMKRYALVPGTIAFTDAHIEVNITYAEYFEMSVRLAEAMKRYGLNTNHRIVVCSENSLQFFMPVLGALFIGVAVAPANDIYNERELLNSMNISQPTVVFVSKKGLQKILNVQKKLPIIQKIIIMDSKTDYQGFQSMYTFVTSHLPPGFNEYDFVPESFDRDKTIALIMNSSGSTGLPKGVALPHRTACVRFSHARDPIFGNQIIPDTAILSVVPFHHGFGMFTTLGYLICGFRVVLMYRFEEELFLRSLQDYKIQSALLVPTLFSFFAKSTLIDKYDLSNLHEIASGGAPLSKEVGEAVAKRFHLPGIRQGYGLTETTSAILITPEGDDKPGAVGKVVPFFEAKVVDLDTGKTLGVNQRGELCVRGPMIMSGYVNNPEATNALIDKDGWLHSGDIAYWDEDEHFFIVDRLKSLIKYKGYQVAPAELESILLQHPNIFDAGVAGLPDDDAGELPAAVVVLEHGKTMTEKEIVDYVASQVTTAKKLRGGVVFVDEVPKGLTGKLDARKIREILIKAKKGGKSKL
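Biochemical qHTS of compounds, final roughly 60 µM downward over six points, against 10 nM purified firefly luciferase using Km concentrations of substrates (10 uM D-luciferin, 10 uM ATP) in Tris acetate pH 7.5 buffer; luminescence output.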
Each line names hits and unclear results; the compound was inactive in the other large screens. The call rests on the fitted dose curve; in most records, active means well fitted curve in the direction sought with a large enough effect; inconclusive means small, poorly fitted or top-dose-only effect, or another doubt; inactive means no such curve, though single readings can be large; an effect the other way counts as inactive or inconclusive.

COc1ccc(S(=O)(=O)NCCc2cn3ccsc3n2)cc1OC	none (no result: SMN2 splice up, ELG1 genotoxic, ELG1 repair inh, Rab9 promoter act, NPC1 prom act)
O=S(=O)(c1ccccc1)N1CCC[C@@]2(CCN(c3ncccn3)C2)C1	none (no result: ELG1 genotoxic, ELG1 repair inh, Rab9 promoter act, NPC1 prom act, FLuc modulator)
CCc1noc(C)c1C(=O)Nc1nc(-c2ccc(OC)cc2OC)cs1	ELG1 repair inh inconclusive (no result: SMN2 splice up)
CCOc1ccc(NC(=O)CN(C)C(=O)c2cc3c(s2)CCCCC3)cc1OCC	none (no result: SMN2 splice up)
O=C(Nc1ccc(Cl)c(S(=O)(=O)N2CCOCC2)c1)c1ccccc1-c1ccc(C(F)(F)F)cc1	ELG1 repair inh 23.1µM
COC(=O)c1ccc(CSc2nc(N)cc(N)n2)cc1	ELG1 genotoxic 15µM, ELG1 repair inh inconclusive, FLuc modulator inconclusive
Nc1cc(N)nc(SCC(=O)NCC(=O)Nc2ccc(F)c(F)c2F)n1	none (no result: SMN2 splice up, Rab9 promoter act, NPC1 prom act, FLuc modulator)
COc1cccc(NC(=O)COC(=O)c2c(C)nn(-c3ccccc3)c2C)c1	ELG1 repair inh inconclusive, FLuc modulator 21.3µM (no result: SMN2 splice up)
O=C(CCCCn1c(=O)c2ccccc2n(CC(=O)Nc2ccc(F)cc2F)c1=O)NCc1ccccc1Cl	none (no result: ELG1 genotoxic, ELG1 repair inh, Rab9 promoter act, NPC1 prom act)
O=C(COc1ccc(F)cc1Cl)Nc1cccc(S(=O)(=O)N2CCCC2)c1	ELG1 repair inh inconclusive, FLuc modulator 13µM (no result: SMN2 splice up)
CCOc1ccccc1NC(=O)Cn1cc(C(=O)c2cccc(OC)c2)c(=O)c2ccc(C)nc21	none (no result: SMN2 splice up, ELG1 genotoxic, ELG1 repair inh, Rab9 promoter act, NPC1 prom act)
CCOC(=O)c1ccc(-n2c(CN3CCC(O)CC3)nc3ccc([N+](=O)[O-])cc3c2=O)cc1	none
CC(C)(C)S(=O)(=O)c1cnc(N2CCCCC2)nc1N	none (no result: SMN2 splice up)
COc1ccc2c(c1)C(=O)[C@@H](OC(=O)N[C@H](C)C1CCCCC1)[C@H](c1ccc(OC)c(Br)c1)O2	none (no result: ELG1 genotoxic, ELG1 repair inh, Rab9 promoter act, NPC1 prom act, FLuc modulator)
O=C(c1cccs1)N1CCC(c2ccccc2)C1 (stereo unspecified)	SMN2 splice up 16µM, ELG1 genotoxic 18µM, ELG1 repair inh inconclusive, Rab9 promoter act 2.8µM, NPC1 prom act 3.2µM, FLuc modulator 21µM
CCCn1c(N)cc(=O)n(C)c1=O	none
O=C(Cc1ccccc1)Nc1ccc(C(=O)Nc2ccc(O)cc2)cc1	none (no result: SMN2 splice up)
O=c1[nH]c2cc3c(cc2cc1CN(Cc1cccnc1)C(=S)NCc1ccco1)OCCO3	ELG1 repair inh 9.2µM, FLuc modulator inconclusive (no result: SMN2 splice up)
COC(=O)c1cc(Cl)ccc1NC(=O)CSc1ncc(S(=O)(=O)c2ccc(Br)cc2)c(=O)[nH]1	FLuc modulator 11µM (no result: ELG1 genotoxic, ELG1 repair inh, Rab9 promoter act, NPC1 prom act)
Fc1ccc(-c2cc3nc(-c4ccccc4)cc(N4CCN(CCN5CCOCC5)CC4)n3n2)cc1	ELG1 repair inh inconclusive
CCn1c(SCc2cccc(F)c2)nnc1-c1ccncc1	ELG1 repair inh 2.6µM (no result: SMN2 splice up)
COc1ccc(S(=O)(=O)N2CCOC2CNC(=O)C(=O)NCCc2ccccc2)cc1 (stereo unspecified)	ELG1 repair inh 21µM (no result: SMN2 splice up)
Cc1ccc(S(=O)(=O)N2CCN(CC(O)COc3ccccc3)CC2)cc1 (stereo unspecified)	none (no result: SMN2 splice up)
Nc1nccc(-c2ccc(-n3cnc4ccccc43)cc2)n1	ELG1 repair inh 7.3µM
CCc1ccc(NC(=O)N2CCC(c3ccccc3)C2)cc1 (stereo unspecified)	SMN2 splice up 25µM, ELG1 genotoxic inconclusive, ELG1 repair inh inconclusive, Rab9 promoter act 0.89µM, NPC1 prom act 1.1µM, FLuc modulator 6.7µM
CCC(SC1=NCCS1)C(=O)Nc1nnc(-c2ccccc2OC)s1 (stereo unspecified)	ELG1 repair inh 18.4µM
CN(C)c1cc[n+](CC(=O)Nc2ccccc2C(F)(F)F)cc1	ELG1 repair inh inconclusive (no result: SMN2 splice up)
Cc1c(C=O)c2cc(OCc3ccccc3)ccc2n1C	ELG1 genotoxic inconclusive, ELG1 repair inh inconclusive, Rab9 promoter act 4µM, NPC1 prom act inconclusive, FLuc modulator 15µM (no result: SMN2 splice up)
O=C(c1ccc(Cl)c([N+](=O)[O-])c1)N1CCCc2ccccc21	ELG1 repair inh inconclusive, FLuc modulator 19µM (no result: SMN2 splice up)
O=C(CN1C(=O)C2(SCC(=O)N2c2cccc(F)c2)c2ccccc21)NCc1ccccc1Cl (stereo unspecified)	none (no result: SMN2 splice up, ELG1 genotoxic, ELG1 repair inh, Rab9 promoter act, NPC1 prom act)
COc1ccc(NC(=O)O/N=C/c2ccc(N(C)C)cc2)cc1	FLuc modulator 21.3µM (no result: SMN2 splice up)
CN(C)CCCSc1nc2ccccc2[nH]1	none (no result: ELG1 genotoxic, ELG1 repair inh, Rab9 promoter act, NPC1 prom act, FLuc modulator)
CCc1ccc(NC(=O)COc2ccc(F)cc2C(=O)c2cnn(-c3ccccc3)c2)cc1	ELG1 repair inh inconclusive, Rab9 promoter act inconclusive, FLuc modulator 10.7µM (no result: SMN2 splice up)
COc1cc(-c2nnc(SCc3cc(=O)oc4cc(C)ccc34)o2)cc(OC)c1OC	ELG1 repair inh 12µM, FLuc modulator inconclusive
CCC(=O)Nc1ccc(C(=O)Nc2ccc3c(c2)OCO3)cc1	ELG1 repair inh inconclusive, FLuc modulator inconclusive
CCc1nc(NCCO)c(C#N)c2c1CSC(C)(C)C2	ELG1 repair inh inconclusive (no result: SMN2 splice up)
